# Data from PMC7862700, “An all-to-all approach to the identification of sequence-specific readers for epigenetic DNA modifications on cytosine”.
# Assays:
# Test in all cases: DAPPL (digital affinity profiling via proximity ligation, sequencing); 10 mM Tris-HCl pH 7.5, 50 mM NaCl, 1 mM DTT, 4% glycerol, room temperature, 30 min; GST-TFs on glutathione beads, 16-mer random dsDNA library, 0.1% formaldehyde crosslink after washing; high values mean tight binding
# [1] = biological target: T1, FLI1 (Homo sapiens, UniProt Q01543 1-452); conditions: protein: recombinant; tags: N-terminal GST; dsDNA, one strand shown
# T1 sequence: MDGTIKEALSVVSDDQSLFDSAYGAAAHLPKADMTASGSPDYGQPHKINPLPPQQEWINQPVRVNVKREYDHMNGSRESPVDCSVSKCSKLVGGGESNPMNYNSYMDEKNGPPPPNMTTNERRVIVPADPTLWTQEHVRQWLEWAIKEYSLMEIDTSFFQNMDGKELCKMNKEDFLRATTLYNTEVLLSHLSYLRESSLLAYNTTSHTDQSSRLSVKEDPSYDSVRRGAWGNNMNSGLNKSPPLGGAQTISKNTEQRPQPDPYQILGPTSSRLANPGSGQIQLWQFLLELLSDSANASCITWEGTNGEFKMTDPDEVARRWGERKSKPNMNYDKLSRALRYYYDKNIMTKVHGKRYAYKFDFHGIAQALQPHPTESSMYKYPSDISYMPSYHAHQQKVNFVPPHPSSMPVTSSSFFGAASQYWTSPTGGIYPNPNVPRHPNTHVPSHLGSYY
# Summary of the method: (§1)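 Pools were built from human transcription factors expressed in yeast as GST fusions, captured on glutathione beads and DNA-barcoded, along with a tag-only sample. Incubation with 200 nmole of a 16-mer random double-stranded DNA library lasted 30 min at room temperature in Tris/NaCl/DTT/glycerol buffer, and was followed by washing, 0.1% formaldehyde crosslinking, proximity ligation, PCR amplification and Illumina NextSeq500 sequencing. Binding signal is the quotient of each hexamer's read frequency for a factor and its frequency for the tag-only sample.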
# [2] = biological target: T2, ELK1 (Homo sapiens, UniProt P19419 1-428); conditions: protein: recombinant; tags: N-terminal GST; dsDNA, one strand shown
# T2 sequence: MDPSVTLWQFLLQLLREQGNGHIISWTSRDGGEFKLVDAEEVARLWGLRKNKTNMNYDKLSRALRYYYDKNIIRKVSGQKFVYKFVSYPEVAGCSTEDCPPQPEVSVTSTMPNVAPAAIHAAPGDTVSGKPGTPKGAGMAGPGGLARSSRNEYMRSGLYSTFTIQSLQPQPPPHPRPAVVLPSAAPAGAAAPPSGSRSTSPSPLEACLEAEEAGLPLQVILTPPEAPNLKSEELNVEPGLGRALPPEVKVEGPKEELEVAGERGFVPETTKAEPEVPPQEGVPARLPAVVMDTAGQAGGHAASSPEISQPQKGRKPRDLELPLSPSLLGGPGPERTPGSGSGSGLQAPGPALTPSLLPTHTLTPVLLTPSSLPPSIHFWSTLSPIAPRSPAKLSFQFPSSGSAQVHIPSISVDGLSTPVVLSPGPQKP
# Summary of the method: as §1
# [3] = biological target: T3, GABPA (Homo sapiens, UniProt Q06546 1-454); conditions: protein: recombinant; tags: N-terminal GST; dsDNA, one strand shown
# T3 sequence: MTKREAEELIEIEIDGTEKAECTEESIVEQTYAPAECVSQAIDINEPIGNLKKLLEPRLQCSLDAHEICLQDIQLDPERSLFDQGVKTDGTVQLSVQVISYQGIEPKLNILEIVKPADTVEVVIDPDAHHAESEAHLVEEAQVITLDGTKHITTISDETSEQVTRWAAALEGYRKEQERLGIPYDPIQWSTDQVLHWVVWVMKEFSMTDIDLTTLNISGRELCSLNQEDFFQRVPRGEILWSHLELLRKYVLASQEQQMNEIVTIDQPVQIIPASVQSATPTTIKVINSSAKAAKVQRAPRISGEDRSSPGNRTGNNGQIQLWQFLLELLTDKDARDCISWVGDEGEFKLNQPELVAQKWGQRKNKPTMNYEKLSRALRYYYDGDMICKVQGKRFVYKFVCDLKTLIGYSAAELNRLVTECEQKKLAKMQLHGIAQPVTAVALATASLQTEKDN
# Summary of the method: as §1
# [4] = biological target: T4, ERG (Homo sapiens, UniProt P11308 1-479); conditions: protein: recombinant; tags: N-terminal GST; dsDNA, one strand shown
# T4 sequence: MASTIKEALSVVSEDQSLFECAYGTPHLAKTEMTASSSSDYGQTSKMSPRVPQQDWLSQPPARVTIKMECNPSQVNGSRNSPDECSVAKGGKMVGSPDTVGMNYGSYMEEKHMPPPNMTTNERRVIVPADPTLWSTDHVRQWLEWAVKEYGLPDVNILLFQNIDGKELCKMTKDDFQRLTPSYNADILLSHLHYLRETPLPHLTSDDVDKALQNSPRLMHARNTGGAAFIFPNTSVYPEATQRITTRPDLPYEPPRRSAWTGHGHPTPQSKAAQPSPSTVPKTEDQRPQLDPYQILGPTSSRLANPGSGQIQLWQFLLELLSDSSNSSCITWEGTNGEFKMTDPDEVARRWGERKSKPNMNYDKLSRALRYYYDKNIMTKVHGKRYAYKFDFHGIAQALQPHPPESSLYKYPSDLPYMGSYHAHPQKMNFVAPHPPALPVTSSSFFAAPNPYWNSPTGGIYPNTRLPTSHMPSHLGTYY
# Summary of the method: as §1
# [5] = biological target: ELF1 (Homo sapiens, UniProt P32519 1-619); conditions: protein: recombinant; tags: N-terminal GST; dsDNA, one strand shown
# Summary of the method: as §1
# [6] = biological target: T5, EHF (Homo sapiens, UniProt Q9NZC4 1-300); conditions: protein: recombinant; tags: N-terminal GST; dsDNA, one strand shown
# T5 sequence: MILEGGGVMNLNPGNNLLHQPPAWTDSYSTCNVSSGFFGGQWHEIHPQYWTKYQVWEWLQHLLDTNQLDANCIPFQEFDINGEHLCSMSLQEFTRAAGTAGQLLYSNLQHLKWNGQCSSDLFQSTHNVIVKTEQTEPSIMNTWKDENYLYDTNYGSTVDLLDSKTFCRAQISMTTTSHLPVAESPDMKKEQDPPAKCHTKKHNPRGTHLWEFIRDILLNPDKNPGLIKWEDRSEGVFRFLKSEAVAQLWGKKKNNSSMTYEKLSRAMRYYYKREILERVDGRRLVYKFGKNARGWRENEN
# Summary of the method: as §1
# [7] = biological target: SPI1 (Homo sapiens, UniProt P17947 1-270); conditions: protein: recombinant; tags: N-terminal GST; dsDNA, one strand shown
# Summary of the method: as §1
# [8] = biological target: SPIB (Homo sapiens, UniProt Q01892 1-262); conditions: protein: recombinant; tags: N-terminal GST; dsDNA, one strand shown
# Summary of the method: as §1
# [9] = biological target: T6, ELK3 (Homo sapiens, UniProt P41970 1-407); conditions: protein: recombinant; tags: N-terminal GST; dsDNA, one strand shown
# T6 sequence: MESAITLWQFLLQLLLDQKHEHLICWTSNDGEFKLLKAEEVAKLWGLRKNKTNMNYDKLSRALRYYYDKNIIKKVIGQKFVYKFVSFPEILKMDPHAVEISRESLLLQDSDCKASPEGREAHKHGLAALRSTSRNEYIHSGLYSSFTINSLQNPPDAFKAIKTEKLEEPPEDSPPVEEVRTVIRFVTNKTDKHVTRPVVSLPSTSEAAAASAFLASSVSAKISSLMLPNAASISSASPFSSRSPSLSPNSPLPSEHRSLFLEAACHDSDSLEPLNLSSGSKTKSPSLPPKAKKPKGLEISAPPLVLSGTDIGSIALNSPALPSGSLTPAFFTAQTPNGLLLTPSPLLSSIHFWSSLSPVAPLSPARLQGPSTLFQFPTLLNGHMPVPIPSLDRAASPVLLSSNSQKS
# Summary of the method: as §1
# [10] = biological target: T7, FEV (Homo sapiens, UniProt Q99581 1-238); conditions: protein: recombinant; tags: N-terminal GST; dsDNA, one strand shown
# T7 sequence: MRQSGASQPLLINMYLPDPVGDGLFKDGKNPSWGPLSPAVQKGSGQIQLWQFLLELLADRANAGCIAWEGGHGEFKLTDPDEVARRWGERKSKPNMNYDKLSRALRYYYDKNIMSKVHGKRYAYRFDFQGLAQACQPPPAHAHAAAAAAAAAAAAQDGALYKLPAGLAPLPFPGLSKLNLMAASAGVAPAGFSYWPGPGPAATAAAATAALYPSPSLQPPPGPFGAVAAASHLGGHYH
# Summary of the method: as §1
# [11] = biological target: ETV5 (Homo sapiens, UniProt P41161 1-510); conditions: protein: recombinant; tags: N-terminal GST; dsDNA, one strand shown
# Summary of the method: as §1
# [12] = biological target: HSF1 (Homo sapiens, UniProt Q00613 1-529); conditions: protein: recombinant; tags: N-terminal GST; chain copies: 3; dsDNA, one strand shown
# Summary of the method: as §1
# [13] = biological target: T8, SPIC (Homo sapiens, UniProt Q8N5J4 1-248); conditions: protein: recombinant; tags: N-terminal GST; dsDNA, one strand shown
# T8 sequence: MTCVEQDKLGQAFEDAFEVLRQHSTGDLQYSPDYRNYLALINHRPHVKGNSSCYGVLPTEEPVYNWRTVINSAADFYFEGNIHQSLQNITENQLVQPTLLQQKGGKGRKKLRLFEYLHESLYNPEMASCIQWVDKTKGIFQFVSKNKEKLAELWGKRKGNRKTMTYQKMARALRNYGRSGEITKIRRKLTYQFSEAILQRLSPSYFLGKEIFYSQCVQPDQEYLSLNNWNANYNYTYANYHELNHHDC
# Summary of the method: as §1
# [14] = biological target: ELF4 (Homo sapiens, UniProt Q99607 1-663); conditions: protein: recombinant; tags: N-terminal GST; dsDNA, one strand shown
# Summary of the method: as §1
# [15] = biological target: T9, ELK4 (Homo sapiens, UniProt P28324-2 1-405); conditions: protein: recombinant; tags: N-terminal GST; dsDNA, one strand shown
# T9 sequence: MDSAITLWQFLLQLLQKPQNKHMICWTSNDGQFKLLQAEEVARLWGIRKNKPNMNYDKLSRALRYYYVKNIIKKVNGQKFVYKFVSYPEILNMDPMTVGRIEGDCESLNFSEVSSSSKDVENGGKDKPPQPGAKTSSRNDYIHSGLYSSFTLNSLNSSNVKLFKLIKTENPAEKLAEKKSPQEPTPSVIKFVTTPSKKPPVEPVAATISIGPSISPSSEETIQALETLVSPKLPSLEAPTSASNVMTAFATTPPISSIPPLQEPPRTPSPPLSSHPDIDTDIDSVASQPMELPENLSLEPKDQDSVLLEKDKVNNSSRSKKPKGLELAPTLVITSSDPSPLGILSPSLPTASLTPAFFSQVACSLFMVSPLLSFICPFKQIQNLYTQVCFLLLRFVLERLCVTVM
# Summary of the method: as §1
# [16] = biological target: T10, ETV2 (Homo sapiens, UniProt O00321 1-342); conditions: protein: recombinant; tags: N-terminal GST; dsDNA, one strand shown
# T10 sequence: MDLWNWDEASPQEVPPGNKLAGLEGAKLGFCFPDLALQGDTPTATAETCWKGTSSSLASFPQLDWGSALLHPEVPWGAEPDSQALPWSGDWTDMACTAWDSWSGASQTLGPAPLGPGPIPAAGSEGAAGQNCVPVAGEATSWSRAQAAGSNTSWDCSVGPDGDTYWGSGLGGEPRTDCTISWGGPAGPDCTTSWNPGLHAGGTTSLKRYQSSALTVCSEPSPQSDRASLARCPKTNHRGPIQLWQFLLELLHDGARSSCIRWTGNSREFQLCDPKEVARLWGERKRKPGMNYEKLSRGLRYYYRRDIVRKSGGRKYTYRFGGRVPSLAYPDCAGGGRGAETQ
# Summary of the method: as §1
# [17] = biological target: T11, ELF3 (Homo sapiens, UniProt P78545 1-371); conditions: protein: recombinant; tags: N-terminal GST; dsDNA, one strand shown
# T11 sequence: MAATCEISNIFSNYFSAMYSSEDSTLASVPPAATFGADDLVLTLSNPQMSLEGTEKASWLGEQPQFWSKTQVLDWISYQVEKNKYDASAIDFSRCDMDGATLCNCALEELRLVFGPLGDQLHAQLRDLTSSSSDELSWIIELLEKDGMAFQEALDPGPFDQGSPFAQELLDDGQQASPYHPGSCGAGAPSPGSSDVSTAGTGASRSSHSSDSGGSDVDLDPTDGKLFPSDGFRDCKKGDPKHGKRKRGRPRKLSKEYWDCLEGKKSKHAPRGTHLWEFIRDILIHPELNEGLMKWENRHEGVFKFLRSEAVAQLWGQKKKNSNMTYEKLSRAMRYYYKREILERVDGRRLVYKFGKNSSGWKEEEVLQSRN
# Summary of the method: as §1
# [18] = biological target: CRX (Homo sapiens, UniProt O43186 1-299); conditions: protein: recombinant; tags: N-terminal GST; dsDNA, one strand shown
# Summary of the method: as §1
# [19] = biological target: ETV1 (Homo sapiens, UniProt P50549 1-477); conditions: protein: recombinant; tags: N-terminal GST; dsDNA, one strand shown
# Summary of the method: as §1
# Sequence of HSF1 (Q00613 whole entry): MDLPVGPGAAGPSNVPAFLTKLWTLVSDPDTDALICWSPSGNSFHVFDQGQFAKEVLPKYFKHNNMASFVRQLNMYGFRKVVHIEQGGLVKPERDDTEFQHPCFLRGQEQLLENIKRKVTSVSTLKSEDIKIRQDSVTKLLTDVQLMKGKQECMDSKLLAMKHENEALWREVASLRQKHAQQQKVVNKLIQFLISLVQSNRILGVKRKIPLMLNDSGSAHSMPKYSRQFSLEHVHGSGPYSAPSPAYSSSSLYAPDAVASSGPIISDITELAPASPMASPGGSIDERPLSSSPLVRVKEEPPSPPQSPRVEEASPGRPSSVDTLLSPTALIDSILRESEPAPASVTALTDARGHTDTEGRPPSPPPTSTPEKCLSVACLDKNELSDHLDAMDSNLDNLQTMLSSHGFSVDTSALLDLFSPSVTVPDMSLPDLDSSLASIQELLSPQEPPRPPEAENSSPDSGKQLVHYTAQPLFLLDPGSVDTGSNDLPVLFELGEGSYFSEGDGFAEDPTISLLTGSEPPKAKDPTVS
# Sequence of ETV5 (P41161 whole entry): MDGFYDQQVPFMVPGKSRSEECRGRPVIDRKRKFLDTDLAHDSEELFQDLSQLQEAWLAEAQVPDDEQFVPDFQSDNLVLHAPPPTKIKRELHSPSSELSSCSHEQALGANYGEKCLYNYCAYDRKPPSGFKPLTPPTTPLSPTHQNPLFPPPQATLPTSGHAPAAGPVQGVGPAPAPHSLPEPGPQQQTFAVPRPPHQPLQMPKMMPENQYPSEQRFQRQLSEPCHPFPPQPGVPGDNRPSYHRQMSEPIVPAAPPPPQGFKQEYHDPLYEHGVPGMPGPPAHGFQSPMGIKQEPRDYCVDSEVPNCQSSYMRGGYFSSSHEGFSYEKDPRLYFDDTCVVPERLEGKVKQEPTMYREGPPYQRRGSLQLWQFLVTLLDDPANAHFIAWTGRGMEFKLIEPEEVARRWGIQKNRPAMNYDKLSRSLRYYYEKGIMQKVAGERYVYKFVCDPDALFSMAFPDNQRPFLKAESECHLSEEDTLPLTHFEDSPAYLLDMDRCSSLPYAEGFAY
# Sequence of SPIB (Q01892 whole entry): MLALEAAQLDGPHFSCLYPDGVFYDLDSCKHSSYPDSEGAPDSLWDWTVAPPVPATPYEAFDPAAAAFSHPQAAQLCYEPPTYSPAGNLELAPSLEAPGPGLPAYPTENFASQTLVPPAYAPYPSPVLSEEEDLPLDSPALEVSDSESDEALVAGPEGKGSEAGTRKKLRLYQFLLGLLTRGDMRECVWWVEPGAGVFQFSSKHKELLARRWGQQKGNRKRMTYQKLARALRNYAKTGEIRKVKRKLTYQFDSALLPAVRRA
# Sequence of CRX (O43186 whole entry): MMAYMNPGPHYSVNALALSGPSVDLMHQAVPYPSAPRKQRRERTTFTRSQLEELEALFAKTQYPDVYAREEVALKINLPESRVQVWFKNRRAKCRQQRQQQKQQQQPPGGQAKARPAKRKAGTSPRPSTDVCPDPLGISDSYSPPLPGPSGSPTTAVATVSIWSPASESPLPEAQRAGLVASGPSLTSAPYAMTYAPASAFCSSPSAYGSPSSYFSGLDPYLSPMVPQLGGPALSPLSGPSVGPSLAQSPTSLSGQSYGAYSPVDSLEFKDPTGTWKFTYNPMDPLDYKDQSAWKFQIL
# Sequence of ETV1 (P50549 whole entry): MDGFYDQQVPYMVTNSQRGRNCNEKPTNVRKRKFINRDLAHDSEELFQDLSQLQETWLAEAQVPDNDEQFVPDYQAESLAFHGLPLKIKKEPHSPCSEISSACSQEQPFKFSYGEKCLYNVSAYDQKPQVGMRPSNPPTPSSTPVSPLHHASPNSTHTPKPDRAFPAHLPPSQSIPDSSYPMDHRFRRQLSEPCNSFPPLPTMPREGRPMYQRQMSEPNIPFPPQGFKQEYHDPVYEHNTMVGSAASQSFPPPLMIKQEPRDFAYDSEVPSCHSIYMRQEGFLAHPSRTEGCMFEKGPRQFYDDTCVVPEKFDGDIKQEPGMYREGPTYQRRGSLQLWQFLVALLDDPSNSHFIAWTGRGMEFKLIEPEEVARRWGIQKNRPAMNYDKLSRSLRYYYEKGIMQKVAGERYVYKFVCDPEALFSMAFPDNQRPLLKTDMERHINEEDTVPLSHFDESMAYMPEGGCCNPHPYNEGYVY
# Sequence of ELF4 (Q99607 whole entry): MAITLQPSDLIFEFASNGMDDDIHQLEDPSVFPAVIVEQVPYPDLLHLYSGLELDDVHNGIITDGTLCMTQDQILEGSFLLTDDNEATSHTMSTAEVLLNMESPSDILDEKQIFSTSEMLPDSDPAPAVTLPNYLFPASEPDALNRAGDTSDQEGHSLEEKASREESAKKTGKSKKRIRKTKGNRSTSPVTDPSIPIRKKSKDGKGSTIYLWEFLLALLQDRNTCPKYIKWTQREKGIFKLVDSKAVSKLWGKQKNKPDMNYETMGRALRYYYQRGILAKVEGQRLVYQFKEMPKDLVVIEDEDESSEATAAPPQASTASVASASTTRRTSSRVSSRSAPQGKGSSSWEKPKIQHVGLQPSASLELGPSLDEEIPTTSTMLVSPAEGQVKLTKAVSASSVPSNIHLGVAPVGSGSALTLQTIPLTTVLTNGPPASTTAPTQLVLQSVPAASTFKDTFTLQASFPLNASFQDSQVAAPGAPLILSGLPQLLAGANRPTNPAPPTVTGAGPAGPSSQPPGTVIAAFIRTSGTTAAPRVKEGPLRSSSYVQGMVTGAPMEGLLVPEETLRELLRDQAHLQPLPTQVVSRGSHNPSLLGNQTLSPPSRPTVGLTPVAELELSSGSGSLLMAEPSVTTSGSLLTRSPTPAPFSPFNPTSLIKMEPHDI
# Sequence of ELF1 (P32519 whole entry): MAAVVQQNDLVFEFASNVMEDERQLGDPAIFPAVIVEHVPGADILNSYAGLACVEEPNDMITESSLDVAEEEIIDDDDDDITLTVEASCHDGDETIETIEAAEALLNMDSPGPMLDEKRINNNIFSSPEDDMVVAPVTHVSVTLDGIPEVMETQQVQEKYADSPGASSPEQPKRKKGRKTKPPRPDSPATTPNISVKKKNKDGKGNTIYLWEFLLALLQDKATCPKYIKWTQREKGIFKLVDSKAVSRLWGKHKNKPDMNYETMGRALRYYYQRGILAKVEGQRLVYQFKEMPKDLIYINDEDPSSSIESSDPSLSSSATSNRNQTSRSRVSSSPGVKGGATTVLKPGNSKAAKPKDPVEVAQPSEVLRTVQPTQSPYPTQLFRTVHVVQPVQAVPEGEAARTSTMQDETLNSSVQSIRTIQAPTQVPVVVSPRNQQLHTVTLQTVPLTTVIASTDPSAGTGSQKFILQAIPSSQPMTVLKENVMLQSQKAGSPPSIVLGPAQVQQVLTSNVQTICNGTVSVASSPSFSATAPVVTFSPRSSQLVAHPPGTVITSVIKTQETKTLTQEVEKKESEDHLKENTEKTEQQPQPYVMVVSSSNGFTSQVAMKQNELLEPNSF
sequence,measurement,setting,value
CAAAAA,binding signal,[1],"1.14 fold enrichment (6-mer frequency, TF over GST control)"
same,binding signal,[2],"1.04 fold enrichment (6-mer frequency, TF over GST control)"
same,binding signal,[3],"1.16 fold enrichment (6-mer frequency, TF over GST control)"
same,binding signal,[4],"1.07 fold enrichment (6-mer frequency, TF over GST control)"
same,binding signal,[5],"1.16 fold enrichment (6-mer frequency, TF over GST control)"
same,binding signal,[6],"1.2 fold enrichment (6-mer frequency, TF over GST control)"
same,binding signal,[7],"1.32 fold enrichment (6-mer frequency, TF over GST control)"
same,binding signal,[8],"1.19 fold enrichment (6-mer frequency, TF over GST control)"
same,binding signal,[9],"1.17 fold enrichment (6-mer frequency, TF over GST control)"
same,binding signal,[10],"1.2 fold enrichment (6-mer frequency, TF over GST control)"
same,binding signal,[11],"1.15 fold enrichment (6-mer frequency, TF over GST control)"
same,binding signal,[12],"1.08 fold enrichment (6-mer frequency, TF over GST control)"
same,binding signal,[13],"1.01 fold enrichment (6-mer frequency, TF over GST control)"
same,binding signal,[14],"1.18 fold enrichment (6-mer frequency, TF over GST control)"
same,binding signal,[15],"1.13 fold enrichment (6-mer frequency, TF over GST control)"
same,binding signal,[16],"1.17 fold enrichment (6-mer frequency, TF over GST control)"
same,binding signal,[17],"1.12 fold enrichment (6-mer frequency, TF over GST control)"
same,binding signal,[18],"1.02 fold enrichment (6-mer frequency, TF over GST control)"
same,binding signal,[19],"1.22 fold enrichment (6-mer frequency, TF over GST control)"
